Outcome data for 79 compounds are collected here from PubChem BioAssay AID489018 (Southern Research Specialized Biocontainment Screening …, 2010).

About 350 (15%) of roughly 2,300 compounds were called active. How the calls were made is not given here. Only a sample is shown. Measured potencies and affinities stand elsewhere.

The assay can be described thus: HepG2 cell cytotoxicity, dose response, cytotoxicity control for non-replicating M. tuberculosis project (AID 489018).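 Further: HepG2 human liver cells.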 The conditions noted are these: series mostly up to 20 µM.
Consider `CCCCNC(=O)Nc1nnc(-c2ccc(Cl)cc2)o1`, for which the result was inactive.

Take `CC(NC(=O)c1cc([N+](=O)[O-])cc([N+](=O)[O-])c1)c1ccc(-n2ccnc2)cc1` (centres undefined): the result was inactive.

Take `Cc1cccc(OCCN2CSC(=S)N(C)C2)c1`: the compound was called inactive.

`Clc1ccc(OCCCNCc2ccccc2)c2ccccc12`: the compound was classed as inactive.

Regarding `Clc1cccc(CNCCNCc2cccc(Cl)c2)c1`, the compound was called inactive.

Take `COC(=O)C1CC(=O)N(c2ccc(OCc3ccccc3Cl)cc2)C1` (centres undefined): the result was inactive.

With `Clc1ccc(Cl)c(OCCCCNCc2ccccc2)c1`, the call was inactive.

On to `COc1cc(CNCCc2ccccc2)cc(Br)c1OCC(=O)Nc1ccccc1C`, for which the compound was classed as inactive.

As for `COc1cc(CNC2CCCC2)cc(Cl)c1OCc1ccc(F)cc1`, the compound was classed as inactive.

Turning to `N#C/C(N=Nc1ccccc1O)=N\Nc1ccccc1O`, the result was inactive.

For the compound `O=C(OCC#CCSc1nc2ccccc2o1)c1ccco1`, the compound was called inactive.

Consider `O=C(CCNc1ccc(Cl)cc1)c1cccs1`, for which the call was inactive.

For the compound `O=C(N/N=C/c1ccccn1)c1cccc(S(=O)(=O)Nc2ccccc2Cl)c1`, the call was inactive.

For the compound `CC(=O)Nc1nc2ccccc2n1CCOc1ccccc1Cl`, the call was inactive.

Consider `COc1cccc2cc(-c3nc4ccccc4o3)c(=O)oc12`, for which the outcome was inactive.

Consider `NC(=O)c1ccc(N=Cc2ccc([N+](=O)[O-])s2)cc1`, for which the call was inactive.

With `CCC(C)(C)c1ccc(OCC(=O)Nc2ccncc2)cc1`, the compound was called inactive.

Regarding `Cc1nnc(N/N=C/c2ccc(-c3ccc(Br)cc3)o2)n1N`, the outcome was inactive.

As for `O=C(Nc1nnc(-c2ccc(Cl)cc2)o1)c1nc2ccccc2s1`, the compound was called inactive.

For the compound `Cc1ccc2nc(CCc3nc4ccc(C)cc4[nH]3)[nH]c2c1`, the call was inactive.

On to `O=C(CCNc1ccc(Cl)c(C(F)(F)F)c1)c1ccco1`, for which the result was inactive.

As to `CN(C)CCNc1c2c(c(C#N)c3nc4ccccc4n13)CCCC2`, the compound was classed as inactive.

Turning to `COc1cccc(-c2cc3nc4c(c(NCC(C)(C)CN(C)C)n3n2)CCCC4)c1`, the compound was called inactive.

On to `CSc1ccc(CNc2ncc(-c3cccc([N+](=O)[O-])c3)n2C)cc1`, for which the call was inactive.

Take `CCCCCCCC(=O)N/N=C(/C)c1c(O)cc(C)oc1=O`: the call was inactive.

For the compound `CCCCCCCC(=O)NNC(=O)c1ccc(F)cc1`, the call was inactive.

Turning to `O=C(OCc1c(Cl)cccc1Cl)c1ccccn1`, the compound was called inactive.

As to `COC(=O)COc1cccc(NC(=O)COc2ccccc2)c1`, the result was inactive.

On to `O=C(N/N=C/C(Br)=C/c1ccccc1)c1ccncc1`, for which the result was inactive.

As to `O=C(N/N=C/C(Br)=C/c1ccccc1)c1cnccn1`, the result was inactive.

Take `COc1ccc(NC(=O)CCCN2C(=O)/C(=C\c3ccco3)SC2=S)cc1`: the outcome was inactive.

As for `O=c1[nH]c(=O)n(Cc2ccccc2Cl)c(O)c1/C=C1/C=CC=N1`, the compound was called inactive.

As for `c1ccc(Nc2nc(Nc3ccccc3)nc(N3CCNCC3)n2)cc1`, the compound was called inactive.

`COc1ccc(CCOC(=O)c2ccc(N)c([N+](=O)[O-])c2)cc1`: the call was inactive.

Consider `Cc1ccccc1NC(=O)c1nc[nH]c1C(=O)NCc1ccccc1`, for which the call was inactive.

Take `O=C(COC(=O)CCc1c[nH]c2ccccc12)Nc1cc([N+](=O)[O-])ccc1Cl`: the result was inactive.

On to `C[C@H](NC(=O)c1[nH]cnc1C(=O)Nc1ccccc1)C(=O)OC(C)(C)C`, for which the outcome was inactive.

Turning to `O=c1c2c(nc3c(-c4ccccc4)c[nH]n13)CCCC2`, the call was inactive.

Turning to `Cc1ccc(-c2noc(CCCC(=O)Nc3cccnc3)n2)cc1`, the outcome was inactive.

On to `CCCCNC(=O)COC(=O)c1cc(F)c(F)cc1Cl`, for which the outcome was inactive.

Regarding `O=C(/C=C/Nc1ccccc1O)c1ccco1`, the result was inactive.

As to `O=C(CCNc1ccc(F)cc1)c1ccco1`, the call was inactive.

In the case of `COc1ccc(C(=O)COC(=O)c2ccccc2O)c(OC)c1`, the result was inactive.

Turning to `CCCS(=O)(=O)c1nnnn1-c1cccc(OC)c1`, the outcome was inactive.

With `CCOC(=O)Cn1cc(C#N)c2cccc(CC)c21`, the outcome was inactive.

Take `CCn1c(NC(=O)c2ccccc2)nc2ccccc21`: the compound was called inactive.

In the case of `CCOC(=O)COc1ccc2c(c1)c(C(C)=O)c(C)n2Cc1ccccc1`, the result was inactive.

With `CCOC(=O)C(C)Oc1ccc(OCc2ccccc2)cc1` (centres undefined), the call was inactive.

Regarding `CC(C)(C)NC(=O)c1ccc(NC(=O)c2ccccc2-c2ccccc2C(=O)O)cc1`, the compound was called inactive.

As for `CSc1ccc(N=Nc2c(C)[nH]n(C)c2=O)cc1`, the call was inactive.

As to `Nc1nc2ccccc2n1CCOc1ccccc1Cl`, the outcome was inactive.

With `C/C(=N\NC(=O)c1ccccc1)c1nc2ccccc2n1C`, the outcome was inactive.

In the case of `C/C(=N\NC(=O)c1ccc([N+](=O)[O-])c(C)c1)c1ccccc1Cl`, the outcome was inactive.

With `Cc1ccc(N2NC(=O)/C(=C/C=C/c3ccco3)C2=O)cc1C`, the outcome was inactive.

In the case of `c1ccc(CSc2ccc(-c3ccccn3)nn2)cc1`, the compound was called inactive.

`COC(=O)/C(=C1/Oc2cc(C)oc(=O)c2S1)C(F)(F)F`: the compound was classed as inactive.

For `O=C(Nc1cccc(Cl)c1N1CCCC1)c1ccc([N+](=O)[O-])o1`, the outcome was inactive.

With `Cc1ccc(-n2nnnc2CNC(=O)c2ccc([N+](=O)[O-])o2)cc1C`, the result was inactive.

As to `O=C(Nc1ccc(Cc2ccncc2)cc1)c1ccc([N+](=O)[O-])o1`, the call was inactive.

Regarding `O=C(Nc1cccc(S(=O)(=O)N2CCCCC2)c1)c1ccc([N+](=O)[O-])o1`, the outcome was inactive.

`Cc1ccc(C)c(-c2nnc(NC(=O)c3ccc([N+](=O)[O-])o3)o2)c1`: the result was inactive.

For the compound `O=C(Nc1ccccc1N1CCN(C(=O)c2ccc(Cl)cc2)CC1)c1ccc([N+](=O)[O-])o1`, the compound was called inactive.

Turning to `O=C(Nc1ccc(S(=O)(=O)N2CCOCC2)cc1)c1ccc([N+](=O)[O-])o1`, the compound was classed as inactive.

As for `O=C(Nc1nc2c(Cl)cccc2s1)c1ccc([N+](=O)[O-])o1`, the compound was called inactive.

For `CCNC(=O)COC(=O)c1ccc(-c2nc3ccccc3s2)s1`, the call was inactive.

In the case of `O=C(CCN1CCN(C/C=C/c2ccccc2)CC1)Nc1ccc(Cl)cc1`, the call was inactive.

Turning to `O=C(COc1ccc(F)cc1)N/N=C/c1cccc2cccnc12`, the compound was called inactive.

Consider `CCCn1nnnc1NC(=O)c1ccc2ccccc2c1`, for which the result was inactive.

As for `COCCn1c(C)cc(C(=O)COC(=O)c2ccc([N+](=O)[O-])o2)c1C`, the outcome was inactive.

Regarding `CC(=O)Oc1c(-c2ccc(Br)o2)oc2ccccc2c1=O`, the result was inactive.

Take `C=CCn1c(O)c(C2=c3ccccc3=NC2=O)c2ccccc21`: the compound was called inactive.

On to `O=C1c2cc([N+](=O)[O-])cc3cc([N+](=O)[O-])cc(c23)C(=O)N1c1ccccn1`, for which the outcome was inactive.

`CCCCNC(=O)COC(=O)c1cc(Br)ccc1Cl`: the call was inactive.

For `O=C(Nc1ccccn1)c1ccc([N+](=O)[O-])o1`, the outcome was inactive.

`O=C(Nc1nc(-c2ccccn2)cs1)c1ccc([N+](=O)[O-])o1`: the result was inactive.

Take `O=C(Nc1nccs1)c1ccc(-c2ccc(Cl)cc2)o1`: the call was inactive.

For `Cc1ccc(CNC(=O)c2ccc([N+](=O)[O-])o2)cc1`, the call was inactive.

Consider `O=C(Nc1ncccn1)c1ccc([N+](=O)[O-])o1`, for which the compound was called inactive.

As for `O=C(Nc1cccnc1)c1ccc(-c2ccc(Cl)cc2)o1`, the outcome was inactive.
